Experimental findings from PubChem BioAssay AID1724 (National Center for Advancing Translational Sciences (NCATS), 2009) are described below.

Inconclusive results are not listed. The source made the active and inactive calls. The call rests on the fitted dose curve; in most records, active means well fitted inhibition curve with a large enough effect; inconclusive means small, poorly fitted or top-dose-only effect, or effect the other way; inactive means no such curve, though single readings can be large or run the other way.

This test in a line: Confirmation Concentration-Response Assay for Inhibitors of the ERK Signaling Pathway using a Homogeneous Screening Assay. Put shortly: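 Phospho-ERK AlphaScreen in HEK293 cells stably expressing V1b receptor; 30 min compound exposure at 37C before 5 min 25 nM vasopressin stimulation. Data scaled between DMSO basal and vasopressin activation; AC50 via standard Hill equation.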

Turning to `O=C(Nc1ccc(N2CCN(C(=O)c3ccco3)CC2)c(Cl)c1)c1cc2ccccc2o1`, the Potency is 7.94 µM (active).
The same measure for `Cc1noc(NS(=O)(=O)c2ccc(NC(=O)COc3ccc(Cl)cc3Cl)cc2)c1C`: “inactive”.
Regarding `COc1ccc(CC(=O)Nc2cccc(-c3nnc(-c4ccc(C)cc4)o3)c2)cc1OC`, the Potency was 5.62 µM (active).
For the molecule `Cn1c(=O)cc(Nc2ccccc2)c2c(=O)n(-c3ccccc3)c(=O)n(-c3ccccc3)c21`, the Potency was 8.91 µM (active).
For `COc1ccc(N=C2C(=Nc3ccc(OC)cc3)N(c3ccc(N(C)C)cc3)C(=S)N2c2ccc(OC)cc2)cc1`, the Potency is 5.62 µM (active).
For `C=C[C@@]1(C)CC(=O)[C@@]2(O)[C@@]3(C)[C@@H](O)CCC(C)(C)[C@@H]3[C@H](O)[C@H](OC(C)=O)[C@@]2(C)O1`, the Potency entry was “inactive”.
In the case of `C=C[C@@]1(C)CC(=O)[C@@]2(O)[C@@]3(C)[C@@H](O)CCC(C)(C)[C@@H]3[C@H](OC(=O)CCN(C)C)[C@H](OC(C)=O)[C@@]2(C)O1` it was 0.282 µM (active); in that of `CCN(C1CCCCC1)S(=O)(=O)c1ccc(S(=O)(=O)NCc2ccncc2)cc1`, “inactive”.
The same measure for `CCCC(=O)N1CCN(c2ccc(NC(=O)c3cc4ccccc4o3)cc2Cl)CC1`: 7.94 µM (active); for `c1ccc(Oc2nc(NCc3ccco3)nc(NCc3ccco3)n2)cc1`: “inactive”.
The same measure for `CC1(C)OC(c2ccccc2)=C/C(=C/C=C2C(=O)c3ccccc3C2=O)O1`: 14.1 µM (active); for `CN(C)c1ccc(-c2ccc3ncnc(NCc4ccccc4)c3c2)cc1`: 15.8 µM (active); for `O=C(c1cccs1)c1no[n+]([O-])c1C(=O)c1cccs1`: 2 µM (active).
